Test results: PubChem BioAssay (NCATS)
Records with an inconclusive call do not appear. Entries that show only a call come without a potency. Calls of active or inactive are those of the source. Unless noted, calls come from the whole dose curve; as a rule, active = well fitted curve in the direction sought with a large enough effect; inconclusive = small, poorly fitted or top-dose-only effect, or another doubt; inactive = no such curve, though single readings can be large; an effect the other way counts as inactive or inconclusive. Peptide text beside a SMILES is read from it.

Assays:
[1] = molecular target: Cytochrome P450 3A4 (Homo sapiens) (UniProt P08684); test: qHTS Assay for Inhibitors and Substrates of Cytochrome P450 3A4 (AID 884); note: nearly all actives have a fitted effect of over 50% in size
Method in brief: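 Luminescent readout of luciferin produced by CYP3A4 (20 nM) dealkylation of Luciferin-PPXE, 25 uM (its KM). NADPH-driven reaction ran 60 min at RT after 10 min compound preincubation; data scaled to 57 uM ketoconazole as 100% inhibition.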

[2] = Confirmation and Secondary Assay for Modulators of Hemoglobin Beta Chain Splicing at IVS2 654 locus (AID 910);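 note: per-well total GFP intensity by laser scanning cytometry after 2-day treatment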
Method in brief: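 HeLa cells stably carrying EGFP interrupted by mutant beta-globin IVS2-654 intron (CMV-driven) were treated with compound for 2 days at 37C; corrected splicing was scored as total peak GFP intensity per well (488 nm excitation, 500-520 nm emission).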

[3] = Confirmation and Secondary Assay for Modulators of Hemoglobin Beta Chain Splicing at IVS2 705 locus (AID 930);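 note: HeLa cells stably expressing the EGFP-705 splicing reporter; GFP fluorescence per well restored by corrected splicing of the IVS2-705 intron in EGFP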
Method in brief: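 HeLa EGFP-705 reporter; 500 cells/well, o/n 37C 5% CO2; cpd 2 d; 488 ex/500-520 em laser scan; total peak GFP intensity/well. Ref: 500 nM […] antisense PNA.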

[4] = qHTS Assay for Lipid Storage Modulators (AID 1519; calls by dose curve); details: Drosophila S3 cells, BODIPY lipid droplet/cell ratio, laser cytometry, cells loaded with oleic acid; for activity change, negative = inhibition: at 57.5 µM (top of the series)
Method in brief: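 Cells seeded at 5,000 per well were treated with compounds over a concentration series and loaded with oleic acid (400 uM, as added). Lipid droplet fluorescence (488 nm excitation, 500-530 nm channel) was read by laser-scanning cytometry and normalized to 20 uM Triacsin C.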

[5] = molecular target: Ubiquitin carboxyl-terminal hydrolase 1 (Homo sapiens) (UniProt O94782); test: Inhibitors of USP1/UAF1: Pilot qHTS (AID 504865);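 note: rhodamine fluorescence freed from ubiquitin-rhodamine substrate followed over time; top concentration of the series differs between compounds; nearly all actives have a fitted effect of over 35% in size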
Method in brief: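 USP1/UAF1 complex (1nM) preincubated with compound 15 min at room temperature, then Ub-Rho substrate (150nM final) added. Fluorescence read kinetically at 480/540 nm, 6 reads every 60 seconds. Buffer: 50mM HEPES pH 7.8, 0.5mM EDTA, 0.1 mg/ml BSA, 1mM TCEP, 0.01% Tween-20.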

[6] = measured here: cell count channel max response
[7] = measured here: lipid channel max response

Sequence of Ubiquitin carboxyl-terminal hydrolase 1 (Homo sapiens) (O94782 whole entry, looked up): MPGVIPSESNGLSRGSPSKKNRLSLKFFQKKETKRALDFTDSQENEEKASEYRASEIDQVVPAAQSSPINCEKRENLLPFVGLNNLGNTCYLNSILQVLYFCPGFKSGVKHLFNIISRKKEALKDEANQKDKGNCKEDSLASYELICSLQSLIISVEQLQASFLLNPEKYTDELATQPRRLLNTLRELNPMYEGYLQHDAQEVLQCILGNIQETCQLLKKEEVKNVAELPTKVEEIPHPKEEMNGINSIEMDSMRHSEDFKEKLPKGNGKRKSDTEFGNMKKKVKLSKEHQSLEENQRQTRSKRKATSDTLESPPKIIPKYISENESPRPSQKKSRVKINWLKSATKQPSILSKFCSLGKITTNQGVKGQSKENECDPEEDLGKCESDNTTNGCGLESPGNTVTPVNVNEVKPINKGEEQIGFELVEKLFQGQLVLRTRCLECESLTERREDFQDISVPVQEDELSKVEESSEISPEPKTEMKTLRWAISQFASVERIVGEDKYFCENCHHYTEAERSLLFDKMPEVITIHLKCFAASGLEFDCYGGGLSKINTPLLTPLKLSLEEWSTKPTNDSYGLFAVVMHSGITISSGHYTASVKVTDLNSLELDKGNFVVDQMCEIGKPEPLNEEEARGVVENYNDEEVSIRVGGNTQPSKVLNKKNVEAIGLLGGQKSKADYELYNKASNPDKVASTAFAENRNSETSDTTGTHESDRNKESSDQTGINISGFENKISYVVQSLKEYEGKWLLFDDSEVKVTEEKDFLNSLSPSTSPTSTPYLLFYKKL
Sequence of Cytochrome P450 3A4 (Homo sapiens) (P08684 whole entry, looked up): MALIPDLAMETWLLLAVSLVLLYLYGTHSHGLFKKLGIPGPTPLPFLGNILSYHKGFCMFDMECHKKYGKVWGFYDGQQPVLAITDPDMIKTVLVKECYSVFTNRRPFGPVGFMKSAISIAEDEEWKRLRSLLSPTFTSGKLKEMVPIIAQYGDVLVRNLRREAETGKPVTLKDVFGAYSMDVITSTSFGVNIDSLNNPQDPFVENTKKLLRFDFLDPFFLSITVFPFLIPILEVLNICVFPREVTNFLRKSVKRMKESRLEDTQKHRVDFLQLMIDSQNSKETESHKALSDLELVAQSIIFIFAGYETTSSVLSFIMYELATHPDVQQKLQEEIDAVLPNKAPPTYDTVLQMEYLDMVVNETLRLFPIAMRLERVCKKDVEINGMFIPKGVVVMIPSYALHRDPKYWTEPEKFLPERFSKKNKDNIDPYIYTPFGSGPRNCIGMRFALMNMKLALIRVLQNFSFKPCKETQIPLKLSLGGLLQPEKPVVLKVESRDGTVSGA

Structure (SMILES) | Potency [1] | Potency [2] | Potency [3] | activity change, negative = inhibition [4] | max response [4, 6] | max response [4, 7] | Potency [5]
Nc1nc2c(c(=O)[nH]1)N(C=O)C(CNc1ccc(C(=O)NC(CCC(=O)O)C(=O)O)cc1)CN2 (stereo not drawn) | inactive | inactive | inactive | 6.17% (inactive) | 17.6% | 27.2% | inactive
O=c1cc(-c2ccccc2O)oc2cc(O)ccc12 | inactive | inactive | inactive | 8.08% (inactive) | 28.6% | 40% | inactive
CC(=O)C1CCC2C3CC=C4CC(O)CC[C@@]4(C)C3CC[C@]12C (stereo partly drawn) | inactive | inactive | inactive | 2.94% (inactive) | 11.3% | 18.4% | inactive
NCC1CCCCC1CC(=O)O (stereo not drawn) | inactive | inactive | inactive | 5.88% (inactive) | 16.7% | 26.7% | inactive
OCC1OC(n2cnc3c(Cl)nc(Cl)nc32)C(O)C1O (stereo not drawn) | inactive | inactive | inactive | 6.74% (inactive) | 16.5% | 22.9% | inactive
O=C(Cc1ccccc1)NO | inactive | inactive | inactive | 4.41% (inactive) | 2.32% | 5.58% | inactive
C[C@@H]1OC(OC2CC[C@@]3(C)C(CC[C@@]4(C)C3CC=C3C5CC(C)(C)CC[C@]5(C(=O)OC5OCC(O)[C@@H](O)[C@@H]5OC5O[C@@H](C)[C@H](O[C@H]6OC(CO)C(O)C(O)C6O)C(O)C5O)C(O)C[C@@]34C)C2(C)C)C(O)C(O)[C@H]1OC1OCC(O)C(O)[C@H]1O (stereo partly drawn) | inactive | inactive | inactive | 1.15% (inactive) | -28.2% | -26.8% | inactive
COc1cc(O)ccc1C(C)=O | inactive | inactive | inactive | 7.68% (inactive) | 24.4% | 34.1% | inactive
CC(=O)OC1CCC2(C)C(=CC=C3C2CCC2(C)C3CCC2C(C)/C=C/C(C)C(C)C)C1(C)C (stereo not drawn) | inactive | inactive | inactive | 1.79% (inactive) | 12.2% | 14.9% | inactive
CC1(C)CC[C@]2(C)CC[C@@]3(C)C(=CCC4[C@@]5(C)CCC(O)C(C)(C)C5CC[C@@]43C)C2C1 (stereo partly drawn) | inactive | inactive | inactive | 3.54% (inactive) | 18% | 24.3% | inactive
CC(=O)/C=C\C1[C@]2(C)CCCC(C)(C)C2CC[C@@]1(C)O (stereo partly drawn) | inactive | inactive | inactive | 3.07% (inactive) | -10.9% | -8.32% | inactive
Nc1ncnc2nc(Cl)[nH]c12 | inactive | inactive | inactive | 2.56% (inactive) | -7.94% | -3% | inactive
CO[C@]1(NC(=O)C(C(=O)O)c2ccc(O)cc2)C(=O)N2C(C(=O)O)=C(CSc3nnnn3C)COC21 (stereo partly drawn) | inactive | inactive | inactive | 9.58% (inactive) | 18.1% | 35.5% | inactive
O=C(/C=C/c1ccc(O)c(O)c1)O[C@H]1C[C@@](O)(C(=O)O)CC(O)C1O (stereo partly drawn) | inactive | inactive | inactive | 12.5% (inactive) | 13.7% | 29.5% | inactive
CCC(C(=O)O)c1ccccc1 (stereo not drawn) | inactive | inactive | inactive | 0.321% (inactive) | 8.63% | 10.3% | inactive
COc1cccc2c1CCC1=CC(=O)CC[C@@]12C | inactive | inactive | inactive | 11.4% (inactive) | 2.03% | 15.6% | inactive
COc1cc2c(cc1O)C(Cc1ccc(O)cc1)N(C)CC2 (stereo not drawn) | inactive | inactive | inactive | 2.46% (inactive) | 13.5% | 17.7% | inactive
CC(C)(O)C1CC[C@@]2(C)C3CCC4[C@@]5(C)CCCC(C)(C)C5C(O)C[C@]4(C)[C@]3(C)CC[C@@H]12 (stereo partly drawn) | inactive | inactive | inactive | 5.94% (inactive) | 19.9% | 27.3% | inactive
C[C@@H]1/C(=N/O)CC2C[C@@H]1C2(C)C | inactive | inactive | inactive | 2.67% (inactive) | 9.02% | 13.7% | inactive
Cn1c(=O)[nH]c2nc[nH]c2c1=O | inactive | inactive | inactive | 5.61% (inactive) | 14% | 22.4% | inactive
CC(=O)OCC1OC(n2cnc3c(Cl)nc(Cl)nc32)C(OC(C)=O)C1OC(C)=O (stereo not drawn) | inactive | inactive | inactive | -4.18% (inactive) | 15.8% | 12.7% | inactive
COc1cc(-c2coc3cc(O[C@H]4OC(CO)C(O)C(O)C4O)c(OC)c(O)c3c2=O)cc(O)c1OC (stereo partly drawn) | inactive | inactive | inactive | 7.43% (inactive) | 6.4% | 13.8% | inactive
O=c1[nH]c(=O)c2nc(Br)n(C3OC(CO)C(O)C3O)c2[nH]1 (stereo not drawn) | inactive | inactive | inactive | 6.72% (inactive) | 5.7% | 13% | inactive
CC(C)=CC1C(C(=O)O)C1(C)C (stereo not drawn) | inactive | inactive | inactive | 7.47% (inactive) | 18% | 29.9% | inactive
CC1CC[C@]2(CO)CC[C@]3(C)C(=CCC4[C@@]5(C)CCC(O)C(C)(C)C5CC[C@@]43C)C2C1C (stereo partly drawn) | inactive | inactive | inactive | 6.23% (inactive) | 4.46% | 20% | inactive

Structure (SMILES) | Potency [1] | Potency [2] | Potency [3] | activity change, negative = inhibition [4] | max response [4, 6] | max response [4, 7] | Potency [5]
CC1(C)OC2C(CO)OC(n3cnc4c(=O)[nH]cnc43)C2O1 (stereo not drawn) | inactive | inactive | inactive | 1.95% (inactive) | 3.64% | 5.67% | inactive
OC1C2COC(O2)[C@H](O)C1O (stereo partly drawn) | inactive | inactive | inactive | 7.67% (inactive) | 12.6% | 22.2% | inactive
COc1ccc2c(C)cc(=O)oc2c1 | inactive | inactive | inactive | 8.28% (inactive) | 31.7% | 42.1% | inactive
COc1ccc2c(c1OC)OCC(c1ccc(OC)c(OC)c1OC)C2 (stereo not drawn) | inactive | inactive | inactive | 9.26% (inactive) | 12.7% | 23.2% | inactive
O=C(O)C1(O)CC(O)C(O)C(O)C1 (stereo not drawn) | inactive | inactive | inactive | 2.66% (inactive) | 9.62% | 14.4% | inactive
O=C(O)C(O)[C@@](O)(Cc1ccc(O)cc1)C(=O)O (stereo partly drawn) | inactive | inactive | inactive | 5.41% (inactive) | 10.8% | 18.1% | inactive
Nc1nc2c([nH]c(=O)n2C2OC(CO)C(O)C2O)c(=O)[nH]1 (stereo not drawn) | inactive | inactive | inactive | 1.54% (inactive) | 9.74% | 13.6% | inactive
CC(C)CC(NC(=O)CN)C(=O)NC(Cc1ccccc1)C(=O)O (stereo not drawn) (H-Gly-Leu-Phe-OH; configuration not given here) | inactive | inactive | inactive | 6.28% (inactive) | 3.97% | 11.6% | inactive
CC(C)=CCc1c(O)cc(C)oc1=O | inactive | inactive | inactive | 0.619% (inactive) | 9.29% | 11.1% | inactive
CC(CCC(=O)O)C1CCC2C3CC(O)[C@@H]4CC(O)CC[C@]4(C)C3CC[C@@]12C (stereo partly drawn) | inactive | inactive | inactive | 6.93% (inactive) | 12.9% | 20.4% | inactive
Nc1nc2c([nH]c(=S)n2C2OC(CO)C(O)C2O)c(=O)[nH]1 (stereo not drawn) | inactive | inactive | inactive | 2.15% (inactive) | 0.955% | 15.7% | inactive
CC1CC[C@@]2(OC1)OC1CC3C4CC[C@@H]5CC(O)CC[C@@]5(C)C4CC[C@]3(C)C1C2C (stereo partly drawn) | inactive | inactive | inactive | 4.69% (inactive) | 11.7% | 17.1% | inactive
CC1CCC(C(C)(C)O)CC2=C1CCC2C (stereo not drawn) | inactive | inactive | inactive | 7.53% (inactive) | 9.89% | 15.9% | inactive
CC(=O)OC1CC[C@]2(C)C(=CCC3C4CCC(C(C)CCCC(C)C)[C@]4(C)CCC32)C1 (stereo partly drawn) | inactive | inactive | inactive | 5.26% (inactive) | 9.32% | 13.2% | inactive
CCOC(=O)CCCCCCCCCCCCC1C=CCC1 (stereo not drawn) | inactive | inactive | inactive | 1.66% (inactive) | 9.42% | 10.7% | inactive
C[C@@]12CCC3c4ccc(OS(=O)(=O)O)cc4CCC3C1CCC2O (stereo partly drawn) | inactive | inactive | inactive | 4.64% (inactive) | 6.41% | 9.99% | inactive
CC1(C)OC2C[C@](O)(C(N)=O)C[C@H](O)[C@H]2O1 (stereo partly drawn) | inactive | inactive | inactive | 3.65% (inactive) | 15.6% | 23.7% | inactive
CC(=O)OCC1OC(n2c(Br)nc3c(=O)[nH]c(N)nc32)C(OC(C)=O)C1OC(C)=O (stereo not drawn) | inactive | inactive | inactive | 1.02% (inactive) | 9.1% | 10.5% | inactive
Nc1ncnc2c1ncn2C1OC(COP(=O)(O)O)C(O)C1O (stereo not drawn) | inactive | inactive | inactive | 5.46% (inactive) | 29.6% | 41.9% | inactive
CC(=O)Oc1cc(-c2coc3cc(OC(C)=O)c(OC(C)=O)c(OC(C)=O)c3c2=O)cc(OC(C)=O)c1OC(C)=O | inactive | inactive | inactive | 13.7% (inactive) | 12.1% | 28.6% | inactive
C=C1CCC(O)C/C1=C/C=C1\CCC[C@@]2(C)C(C(C)/C=C/C(C)C(C)C)CC[C@@H]12 (stereo partly drawn) | inactive | inactive | inactive | 14.3% (inactive) | 33.4% | 55.4% | inactive
CC1=C2C(O)C(=O)OC3CC4C(C)(C)C(=O)C=C[C@]4(C)C(CC1)[C@@]23C (stereo partly drawn) | inactive | inactive | inactive | 3.51% (inactive) | 17.8% | 24.5% | inactive
COc1ccc(-c2coc3c(OC)c(OC)cc(OC)c3c2=O)cc1 | inactive | inactive | inactive | 12.7% (inactive) | 16.4% | 29.7% | inactive
C=C(C)C1CC[C@]2(CO)CC[C@@]3(C)[C@H](CCC4[C@@]5(C)CCC(O)C(C)(C)C5CC[C@@]43C)C12 (stereo partly drawn) | inactive | inactive | inactive | -2.93% (inactive) | -9.58% | -12.7% | inactive
